The structures appear in SMILES notation. Inconclusive results are not listed. The source made the active and inactive calls. The call rests on the fitted dose curve; in most records, active means well fitted curve in the direction sought with a large enough effect in the signal ratio (not every such curve was filed as active); inconclusive means small, poorly fitted or top-dose-only effect, or effect the other way, or a change in a side signal; inactive means no such curve, though single readings can be large or run the other way; the % refers to the signal ratio.

The target of this assay is Tyrosine-protein phosphatase non-receptor type substrate 1 (Homo sapiens) + Leukocyte surface antigen CD47 (Homo sapiens) (UniProt P78324+Q08722). In words: CD47-SIRPalpha protein protein interaction - HTRF assay qHTS validation (AID 1347058). Conditions: TR-FRET HTRF CD47-His / biotin-SIRPalpha binding, ratio 665/615; series mostly up to 38.3 µM. The source says: SIRPalpha is a myeloid cell expressed immunomodulatory receptor that binds the tumor expressed immune checkpoint CD47. Therapeutic disruption of this interaction leads to immune-mediated tumor rejection. This assay was used to quantitate CD47-SIRPalpha binding biochemically and evaluate chemical libraries for novel CD47-SIRPalpha inhibitors. To recapitulate the biological interaction of CD47 and SIRPalpha, we designed expression constructs to produce their recombinant, soluble, extracellular interaction domains. CD47 was produced with an N-terminal 6His tag. SIRPalpha was produced with an N-terminal Avi-Tag for site-specific biotin incorporation. The CD47-SIRPalpha interaction was measured by TR-FRET using affinity tag linked reagents (anti-6His-Eu donor and streptavidin-XL665 acceptor). SIRPalpha without biotin incorporation was used as a positive control inhibitor.
Sequence of Tyrosine-protein phosphatase non-receptor type substrate 1 (Homo sapiens) + Leukocyte surface antigen CD47 (Homo sapiens) (P78324 whole entry, looked up, the tested form may be a part): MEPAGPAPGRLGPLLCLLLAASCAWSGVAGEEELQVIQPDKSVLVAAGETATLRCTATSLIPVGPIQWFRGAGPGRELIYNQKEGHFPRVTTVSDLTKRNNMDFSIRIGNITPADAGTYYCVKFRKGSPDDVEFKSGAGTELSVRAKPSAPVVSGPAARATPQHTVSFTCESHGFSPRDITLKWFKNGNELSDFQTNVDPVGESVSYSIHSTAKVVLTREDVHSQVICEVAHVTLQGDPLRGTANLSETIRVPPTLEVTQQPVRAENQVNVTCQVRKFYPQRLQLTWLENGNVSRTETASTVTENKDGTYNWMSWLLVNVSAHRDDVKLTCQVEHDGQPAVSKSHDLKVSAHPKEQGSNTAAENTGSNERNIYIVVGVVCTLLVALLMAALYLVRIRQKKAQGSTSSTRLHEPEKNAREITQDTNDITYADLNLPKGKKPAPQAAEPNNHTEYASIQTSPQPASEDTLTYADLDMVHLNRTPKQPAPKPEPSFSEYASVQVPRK
Sequence of Tyrosine-protein phosphatase non-receptor type substrate 1 (Homo sapiens) + Leukocyte surface antigen CD47 (Homo sapiens) (Q08722 whole entry, looked up, the tested form may be a part): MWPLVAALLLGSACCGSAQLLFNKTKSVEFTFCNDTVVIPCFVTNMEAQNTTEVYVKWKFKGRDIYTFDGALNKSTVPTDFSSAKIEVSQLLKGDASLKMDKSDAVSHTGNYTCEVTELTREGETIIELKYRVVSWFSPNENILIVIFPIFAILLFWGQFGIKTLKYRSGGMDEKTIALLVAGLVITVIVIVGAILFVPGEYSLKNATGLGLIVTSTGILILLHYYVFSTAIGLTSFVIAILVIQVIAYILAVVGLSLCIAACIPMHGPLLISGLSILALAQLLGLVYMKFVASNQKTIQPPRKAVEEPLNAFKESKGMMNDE
SEQUENCE No. (e.g., 1, 2, 3, etc.); […] (e.g., Cells, Incubation, Reagent, etc.); VALUE and DESCRIPTION.
1a. Reagent. 3 uL CD47-His (12.5 nM) and Anti-His Eu Donor reagent (0.7 nM) added to respective wells in Assay buffer; white/solid bottom high base, med bind 1536-well plates (Greiner 789075)
1b. Reagent. 2 uL Assay buffer negative control for background fluorescence
2. Reagent. 23 nL library compounds (7-pt, 1:4 intraplate titration series) or DMSO control transferred by Pin Tool
3. Centrifuge. Centrifuge plate for 30 s at 1000 RPM
4. Incubation.#Incubate reagents at room temperature for 30 min, protected from light
5. Reagent. 2 uL SIRPalpha-biotin (100 nM) in Assay buffer
6. Incubation.#Incubate reagents at room temperature for 30 min, protected from light
7. Reagent. 1 uL SAV-XL665 (85 nM) acceptor reagent added to respective wells
8. Centrifuge. Centrifuge plate for 30 s at 1000 RPM
9. Incubation. Incubate reagents at room temperature for 30 min, protected from light
10. Detector. Measure Top TR-FRET on EnVision (Eu/APC filter set); calculate ratio Ch1/Ch2
1. Assay buffer composition.#Phosphate buffered saline (PBS; 10 mM Phosphate, 137 mM NaCl, and 2.7 mM KCl; pH 7.4), 0.05% IGEPAL CA-630
2. 23nL of […] library compounds (7 plates) or DMSO vehicle control transferred to 9 Greiner white/solid bottom high base, TC plates in 7 interplate 1:5 titrations (see Yasgar, A. et al. 2008) with Pintool. Two of the 9 plates are DMSO-only in compound field at beginning and end of compound library-treated plates.
10. Detector settings#Mirror = LANCE/DELFIA Dual Enh; Ex. Filter = UV2[TRF] 320; Em. Filter = APC 665; 2nd Em. Filter = Europium 615; Measurement h = 6.5; Ex. light (%) = 100; Delay = […]; Window t = 100 us; No. Seq. windows = 1; Time between flashes = 2000us; No. of flashes = 100; No. of flashes for 2nd detector = 100; Calculation: "Ratio Ch1/Ch2"
Background: Time-resolved FRET reads energy transfer from a long-lived donor to a nearby acceptor.
Take `S=C(NC1CCCCC1)N1CCC(c2cnc[nH]2)CC1`: the result was inactive.

With `NC(CCP(=O)(O)O)C(=O)O` (stereo not given), the outcome was inactive.

For the compound `CNCCc1c[nH]c2ccc(O)cc12`, the outcome was inactive.

Consider `O=C(Cc1ccc(Cl)c(Cl)c1)N1CCCCC1CN1CCCC1` (stereo not given), for which the outcome was inactive.

In the case of `NC1CCc2cc(O)c(O)cc2C1` (stereo not given), the outcome was inactive.

In the case of `COC(=O)[C@@H](N)CCCN=C(N)N[N+](=O)[O-]`, the result was inactive.

`C[N+]1(C)C2CCC1CC(OC(=O)C(CO)c1ccccc1)C2` (stereo not given): the result was inactive.

On to `CCCN(CCC)C1CCc2ccc(O)cc2C1` (stereo not given), for which the outcome was inactive.

`CCCN1CCO[C@@H]2c3cc(O)ccc3OC[C@H]21`: the result was inactive.

With `C=CCN1CC[C@]23CCCCC2[C@H]1Cc1ccc(O)cc13` (stereo not given in full), the outcome was inactive.

For `C[C@]12N[C@H](Cc3ccccc31)c1ccccc12`, the result was inactive.

With `CCCN(CCC)[C@@H]1CCc2ccc(O)cc2C1`, the outcome was inactive.

Take `CNCCc1ccc(O)c(O)c1`: the result was inactive.

Take `Cc1nccc2c1[nH]c1ccccc12`: the result was inactive.

`NCCc1c[nH]c2ccccc12`: the outcome was inactive.

Consider `NCCc1c[nH]c2ccc(O)cc12`, for which the outcome was inactive.

With `CN[C@@H]1C[C@@H](c2ccc(Cl)c(Cl)c2)c2ccccc21`, the result was inactive.

On to `Cn1cnc(CCN)c1`, for which the result was inactive.

As to `C[C@@H](N)Cc1cnc[nH]1`, the result was inactive.

As to `C[N+](C)(C)CC(=O)O`, the result was inactive.

On to `COc1cc(C(O)CN)ccc1O` (stereo not given), for which the result was inactive.

For the compound `O=C1CCCN1CC#CCN1CCCC1`, the outcome was inactive.

As to `CS(=N)(=O)CC[C@H](N)C(=O)O` (stereo not given in full), the outcome was inactive.

As for `CCCN1CCC[C@H](c2cccc(O)c2)C1`, the outcome was inactive.

For `NC(=NCCC[C@H](N)C(=O)O)N[N+](=O)[O-]`, the result was inactive.

Consider `c1ccc(CCCN2CCN(CCOC(c3ccccc3)c3ccccc3)CC2)cc1`, for which the outcome was inactive.

Turning to `O=C(O)Cc1cnc[nH]1`, the result was inactive.

Take `O=C(O)[C@@H]1CCN1`: the result was inactive.

`O=C(O)CC[N+](=O)[O-]`: the result was inactive.

Consider `CC(C)NC(C)Cc1ccc(I)cc1` (stereo not given), for which the result was inactive.

With `C[C@]12CCC3C(CC[C@H]4C[C@H](O)CC[C@]34C)C1CC[C@@H]2C(=O)CO` (stereo not given in full), the outcome was inactive.

On to `NCc1cc(=O)[nH]o1`, for which the result was inactive.

`CC[C@@H](C(N)=O)N1CCCC1=O`: the result was inactive.

`CC1=NN=C(c2ccc(N)cc2)c2cc3c(cc2C1)OCO3`: the outcome was inactive.

Consider `O=C(N[C@H]1CN2CCC1CC2)c1ccc(Cl)cc1`, for which the outcome was inactive.

As to `NC(CP(=O)(O)O)C(=O)O` (stereo not given), the result was inactive.

`Clc1cnc(Oc2ccc(Oc3ncc(Cl)cc3Cl)cc2)c(Cl)c1`: the result was inactive.

For `CCCCc1ccc(C(=O)O)nc1`, the result was inactive.

`NC1CC1c1ccccc1` (stereo not given): the outcome was inactive.

In the case of `c1ccc2sc(C3(N4CCCCC4)CCCCC3)cc2c1`, the result was inactive.

These data come from PubChem BioAssay (NCATS).
